Reference: publication PMC11006913

Columns and labels:
Experiment in all cases: PBM; 200 nM protein, PBS
Settings in all cases: dsDNA, one strand shown
HOXB4 [1] = target: HOXB4 (Homo sapiens, UniProt P17483 148-234)
HOXB9 [2] = target: HOXB9 (Homo sapiens, UniProt P17482 171-250, T197M)
HOXA4 [3] = target: HOXA4 (Homo sapiens, UniProt Q00056 201-287, W262R)
HOXC9 [4] = target: HOXC9 (Homo sapiens, UniProt P31274 178-260, K195R)
HOXC10 = HOXC10 (Homo sapiens, UniProt Q9NYD6 254-340)
ALX4 [5] = target: ALX4 (Homo sapiens, UniProt Q9H161 200-286)
ALX4 (Homo sapiens, UniProt Q9H161 200-286), sequence (Q9H161 200-286): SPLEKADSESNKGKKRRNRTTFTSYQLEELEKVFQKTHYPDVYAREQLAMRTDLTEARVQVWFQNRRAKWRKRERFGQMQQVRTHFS

ALX4 [6] = target: ALX4 (Homo sapiens, UniProt Q9H161 200-286, Q225E)
ALX4 (Homo sapiens, UniProt Q9H161 200-286, Q225E), sequence (Q9H161 200-286 Q225E): as the sequence (Q9H161 200-286) above, with Q26E counted along it

HOXA2 [7] = target: HOXA2 (Homo sapiens, UniProt O43364 129-215, R185T)
HOXA2 (Homo sapiens, UniProt O43364 129-215, R185T), sequence (O43364 129-215 R185T): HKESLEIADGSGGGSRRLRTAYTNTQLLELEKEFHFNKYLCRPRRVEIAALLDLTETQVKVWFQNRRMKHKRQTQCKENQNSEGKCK

HOXA4 [8] = target: HOXA4 (Homo sapiens, UniProt Q00056 201-287, R217L)
HOXA4 (Homo sapiens, UniProt Q00056 201-287, R217L), sequence (Q00056 201-287 R217L): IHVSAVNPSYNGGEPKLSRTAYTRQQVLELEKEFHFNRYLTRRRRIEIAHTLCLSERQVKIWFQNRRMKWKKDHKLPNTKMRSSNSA

HOXB9 [9] = target: HOXB9 (Homo sapiens, UniProt P17482 171-250)
HOXB9 (Homo sapiens, UniProt P17482 171-250), sequence (P17482 171-250): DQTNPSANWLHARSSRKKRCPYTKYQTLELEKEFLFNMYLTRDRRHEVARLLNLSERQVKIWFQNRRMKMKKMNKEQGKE

HOXB4 [10] = target: HOXB4 (Homo sapiens, UniProt P17483 148-234, V174I)
HOXB4 (Homo sapiens, UniProt P17483 148-234, V174I), sequence (P17483 148-234 V174I): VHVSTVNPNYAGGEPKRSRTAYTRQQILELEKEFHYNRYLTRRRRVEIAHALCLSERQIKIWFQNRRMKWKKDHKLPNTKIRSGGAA

HOXC9 [11] = target: HOXC9 (Homo sapiens, UniProt P31274 178-260)
HOXC9 (Homo sapiens, UniProt P31274 178-260), sequence (P31274 178-260): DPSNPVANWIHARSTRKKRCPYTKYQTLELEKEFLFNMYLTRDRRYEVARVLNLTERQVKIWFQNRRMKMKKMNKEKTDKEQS

HOXC9 [12] = target: HOXC9 (Homo sapiens, UniProt P31274 178-260, R193K)
HOXC9 (Homo sapiens, UniProt P31274 178-260, R193K), sequence (P31274 178-260 R193K): as the sequence (P31274 178-260) above, with R16K counted along it

HOXA2 [13] = target: HOXA2 (Homo sapiens, UniProt O43364 129-215, R185K)
HOXA2 (Homo sapiens, UniProt O43364 129-215, R185K), sequence (O43364 129-215 R185K): as the sequence (O43364 129-215 R185T) above, with T57K counted along it

HOXA4 [14] = target: HOXA4 (Homo sapiens, UniProt Q00056 201-287)
HOXA4 (Homo sapiens, UniProt Q00056 201-287), sequence (Q00056 201-287): as the sequence (Q00056 201-287 R217L) above, with L17R counted along it

HOXB9 [15] = target: HOXB9 (Homo sapiens, UniProt P17482 171-250, R186Q)
HOXB9 (Homo sapiens, UniProt P17482 171-250, R186Q), sequence (P17482 171-250 R186Q): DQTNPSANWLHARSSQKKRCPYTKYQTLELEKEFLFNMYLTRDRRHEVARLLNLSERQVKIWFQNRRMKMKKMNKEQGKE

HOXC9 [16] = target: HOXC9 (Homo sapiens, UniProt P31274 178-260, R222W)
HOXC9 (Homo sapiens, UniProt P31274 178-260, R222W), sequence (P31274 178-260 R222W): as the sequence (P31274 178-260) above, with R45W counted along it

HOXA2 [17] = target: HOXA2 (Homo sapiens, UniProt O43364 129-215, Y150S)
HOXA2 (Homo sapiens, UniProt O43364 129-215, Y150S), sequence (O43364 129-215 Y150S): as the sequence (O43364 129-215 R185T) above, with Y22S, T57R counted along it

HOXA4 [18] = target: HOXA4 (Homo sapiens, UniProt Q00056 201-287, W262F)
HOXA4 (Homo sapiens, UniProt Q00056 201-287, W262F), sequence (Q00056 201-287 W262F): as the sequence (Q00056 201-287 R217L) above, with L17R, W62F counted along it

HOXA2 [19] = target: HOXA2 (Homo sapiens, UniProt O43364 129-215)
HOXA2 (Homo sapiens, UniProt O43364 129-215), sequence (O43364 129-215): as the sequence (O43364 129-215 R185T) above, with T57R counted along it

HOXB4 (Homo sapiens, UniProt P17483 148-234), sequence (P17483 148-234): as the sequence (P17483 148-234 V174I) above, with I27V counted along it
HOXC9 (Homo sapiens, UniProt P31274 178-260, K195R), sequence (P31274 178-260 K195R): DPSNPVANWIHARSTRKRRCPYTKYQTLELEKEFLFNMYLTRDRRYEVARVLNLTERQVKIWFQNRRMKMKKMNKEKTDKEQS
HOXA4 (Homo sapiens, UniProt Q00056 201-287, W262R), sequence (Q00056 201-287 W262R): as the sequence (Q00056 201-287 R217L) above, with L17R, W62R counted along it
HOXB9 (Homo sapiens, UniProt P17482 171-250, T197M), sequence (P17482 171-250 T197M): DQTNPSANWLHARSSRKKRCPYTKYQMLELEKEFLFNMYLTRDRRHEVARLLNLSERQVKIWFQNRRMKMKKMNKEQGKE
HOXC10, sequence (Q9NYD6 254-340): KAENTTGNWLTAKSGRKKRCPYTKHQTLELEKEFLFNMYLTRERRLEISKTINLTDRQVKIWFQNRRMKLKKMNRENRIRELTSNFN

| Sequence | binding signal (HOXB4 [1]) | binding signal (HOXB9 [2]) | binding signal (HOXA4 [3]) | binding signal (HOXC9 [4]) | binding signal (HOXC10) | binding signal (ALX4 [5]) | binding signal (ALX4 [6]) | binding signal (HOXA2 [7]) | binding signal (HOXA4 [8]) | binding signal (HOXB9 [9]) | binding signal (HOXB4 [10]) | binding signal (HOXC9 [11]) | binding signal (HOXC9 [12]) | binding signal (HOXA2 [13]) | binding signal (HOXA4 [14]) | binding signal (HOXB9 [15]) | binding signal (HOXC9 [16]) | binding signal (HOXA2 [17]) | binding signal (HOXA4 [18]) | binding signal (HOXA2 [19]) |
| --- | --- | --- | --- | --- | --- | --- | --- | --- | --- | --- | --- | --- | --- | --- | --- | --- | --- | --- | --- | --- |
| GTAATTAA | 13.5 upbm affinity estimate (log intensity, higher = more binding, comparable within an allelic series) | 10.6 upbm affinity estimate (log intensity, higher = more binding, comparable within an allelic series) | 10.9 upbm affinity estimate (log intensity, higher = more binding, comparable within an allelic series) | 13.3 upbm affinity estimate (log intensity, higher = more binding, comparable within an allelic series) | 12.7 upbm affinity estimate (log intensity, higher = more binding, comparable within an allelic series) | 14.4 upbm affinity estimate (log intensity, higher = more binding, comparable within an allelic series) | 14 upbm affinity estimate (log intensity, higher = more binding, comparable within an allelic series) | 13.9 upbm affinity estimate (log intensity, higher = more binding, comparable within an allelic series) | 13.3 upbm affinity estimate (log intensity, higher = more binding, comparable within an allelic series) | 12.6 upbm affinity estimate (log intensity, higher = more binding, comparable within an allelic series) | 14.3 upbm affinity estimate (log intensity, higher = more binding, comparable within an allelic series) | 13.2 upbm affinity estimate (log intensity, higher = more binding, comparable within an allelic series) | 13.2 upbm affinity estimate (log intensity, higher = more binding, comparable within an allelic series) | 13.9 upbm affinity estimate (log intensity, higher = more binding, comparable within an allelic series) | 14.3 upbm affinity estimate (log intensity, higher = more binding, comparable within an allelic series) | 12.4 upbm affinity estimate (log intensity, higher = more binding, comparable within an allelic series) | 11.3 upbm affinity estimate (log intensity, higher = more binding, comparable within an allelic series) | 11.1 upbm affinity estimate (log intensity, higher = more binding, comparable within an allelic series) | 12.9 upbm affinity estimate (log intensity, higher = more binding, comparable within an allelic series) | 13.2 upbm affinity estimate (log intensity, higher = more binding, comparable within an allelic series) |
| GTAATTAC | 13.7 upbm affinity estimate (log intensity, higher = more binding, comparable within an allelic series) | 10.6 upbm affinity estimate (log intensity, higher = more binding, comparable within an allelic series) | 10.8 upbm affinity estimate (log intensity, higher = more binding, comparable within an allelic series) | 13.1 upbm affinity estimate (log intensity, higher = more binding, comparable within an allelic series) | 12.5 upbm affinity estimate (log intensity, higher = more binding, comparable within an allelic series) | 14.3 upbm affinity estimate (log intensity, higher = more binding, comparable within an allelic series) | 13.5 upbm affinity estimate (log intensity, higher = more binding, comparable within an allelic series) | 14.1 upbm affinity estimate (log intensity, higher = more binding, comparable within an allelic series) | 13.2 upbm affinity estimate (log intensity, higher = more binding, comparable within an allelic series) | 12.3 upbm affinity estimate (log intensity, higher = more binding, comparable within an allelic series) | 14.4 upbm affinity estimate (log intensity, higher = more binding, comparable within an allelic series) | 13.1 upbm affinity estimate (log intensity, higher = more binding, comparable within an allelic series) | 13.2 upbm affinity estimate (log intensity, higher = more binding, comparable within an allelic series) | 14.3 upbm affinity estimate (log intensity, higher = more binding, comparable within an allelic series) | 14.3 upbm affinity estimate (log intensity, higher = more binding, comparable within an allelic series) | 12.1 upbm affinity estimate (log intensity, higher = more binding, comparable within an allelic series) | 11 upbm affinity estimate (log intensity, higher = more binding, comparable within an allelic series) | 11.2 upbm affinity estimate (log intensity, higher = more binding, comparable within an allelic series) | 12.5 upbm affinity estimate (log intensity, higher = more binding, comparable within an allelic series) | 13.4 upbm affinity estimate (log intensity, higher = more binding, comparable within an allelic series) |
| GATAATTA | 13.8 upbm affinity estimate (log intensity, higher = more binding, comparable within an allelic series) | 10.5 upbm affinity estimate (log intensity, higher = more binding, comparable within an allelic series) | 11 upbm affinity estimate (log intensity, higher = more binding, comparable within an allelic series) | 12.9 upbm affinity estimate (log intensity, higher = more binding, comparable within an allelic series) | 12.2 upbm affinity estimate (log intensity, higher = more binding, comparable within an allelic series) | 14.4 upbm affinity estimate (log intensity, higher = more binding, comparable within an allelic series) | 14.1 upbm affinity estimate (log intensity, higher = more binding, comparable within an allelic series) | 13.9 upbm affinity estimate (log intensity, higher = more binding, comparable within an allelic series) | 13.1 upbm affinity estimate (log intensity, higher = more binding, comparable within an allelic series) | 11.9 upbm affinity estimate (log intensity, higher = more binding, comparable within an allelic series) | 14.5 upbm affinity estimate (log intensity, higher = more binding, comparable within an allelic series) | 12.8 upbm affinity estimate (log intensity, higher = more binding, comparable within an allelic series) | 12.8 upbm affinity estimate (log intensity, higher = more binding, comparable within an allelic series) | 13.8 upbm affinity estimate (log intensity, higher = more binding, comparable within an allelic series) | 14.3 upbm affinity estimate (log intensity, higher = more binding, comparable within an allelic series) | 11.8 upbm affinity estimate (log intensity, higher = more binding, comparable within an allelic series) | 11.1 upbm affinity estimate (log intensity, higher = more binding, comparable within an allelic series) | 10.9 upbm affinity estimate (log intensity, higher = more binding, comparable within an allelic series) | 12.6 upbm affinity estimate (log intensity, higher = more binding, comparable within an allelic series) | 13.2 upbm affinity estimate (log intensity, higher = more binding, comparable within an allelic series) |
| TAATTAAA | 13.3 upbm affinity estimate (log intensity, higher = more binding, comparable within an allelic series) | 10.3 upbm affinity estimate (log intensity, higher = more binding, comparable within an allelic series) | 10.8 upbm affinity estimate (log intensity, higher = more binding, comparable within an allelic series) | 13.1 upbm affinity estimate (log intensity, higher = more binding, comparable within an allelic series) | 12.7 upbm affinity estimate (log intensity, higher = more binding, comparable within an allelic series) | 14.4 upbm affinity estimate (log intensity, higher = more binding, comparable within an allelic series) | 14.1 upbm affinity estimate (log intensity, higher = more binding, comparable within an allelic series) | 13.5 upbm affinity estimate (log intensity, higher = more binding, comparable within an allelic series) | 12.8 upbm affinity estimate (log intensity, higher = more binding, comparable within an allelic series) | 12.4 upbm affinity estimate (log intensity, higher = more binding, comparable within an allelic series) | 14.1 upbm affinity estimate (log intensity, higher = more binding, comparable within an allelic series) | 13 upbm affinity estimate (log intensity, higher = more binding, comparable within an allelic series) | 13 upbm affinity estimate (log intensity, higher = more binding, comparable within an allelic series) | 13.5 upbm affinity estimate (log intensity, higher = more binding, comparable within an allelic series) | 14.1 upbm affinity estimate (log intensity, higher = more binding, comparable within an allelic series) | 12.1 upbm affinity estimate (log intensity, higher = more binding, comparable within an allelic series) | 11.5 upbm affinity estimate (log intensity, higher = more binding, comparable within an allelic series) | 10.9 upbm affinity estimate (log intensity, higher = more binding, comparable within an allelic series) | 12.3 upbm affinity estimate (log intensity, higher = more binding, comparable within an allelic series) | 12.9 upbm affinity estimate (log intensity, higher = more binding, comparable within an allelic series) |
| CTAATTAA | 13.3 upbm affinity estimate (log intensity, higher = more binding, comparable within an allelic series) | 10.2 upbm affinity estimate (log intensity, higher = more binding, comparable within an allelic series) | 11 upbm affinity estimate (log intensity, higher = more binding, comparable within an allelic series) | 12.7 upbm affinity estimate (log intensity, higher = more binding, comparable within an allelic series) | 12.2 upbm affinity estimate (log intensity, higher = more binding, comparable within an allelic series) | 14.4 upbm affinity estimate (log intensity, higher = more binding, comparable within an allelic series) | 14.4 upbm affinity estimate (log intensity, higher = more binding, comparable within an allelic series) | 13.8 upbm affinity estimate (log intensity, higher = more binding, comparable within an allelic series) | 12.9 upbm affinity estimate (log intensity, higher = more binding, comparable within an allelic series) | 11.8 upbm affinity estimate (log intensity, higher = more binding, comparable within an allelic series) | 13.9 upbm affinity estimate (log intensity, higher = more binding, comparable within an allelic series) | 12.6 upbm affinity estimate (log intensity, higher = more binding, comparable within an allelic series) | 12.6 upbm affinity estimate (log intensity, higher = more binding, comparable within an allelic series) | 13.8 upbm affinity estimate (log intensity, higher = more binding, comparable within an allelic series) | 14.2 upbm affinity estimate (log intensity, higher = more binding, comparable within an allelic series) | 11.6 upbm affinity estimate (log intensity, higher = more binding, comparable within an allelic series) | 11.2 upbm affinity estimate (log intensity, higher = more binding, comparable within an allelic series) | 11 upbm affinity estimate (log intensity, higher = more binding, comparable within an allelic series) | 12.7 upbm affinity estimate (log intensity, higher = more binding, comparable within an allelic series) | 13 upbm affinity estimate (log intensity, higher = more binding, comparable within an allelic series) |
